“And” between values parts separate entries of the source, which are not always exact repeats. Equal values may be shown once. Where a name gives a salt, the structure may show the parent alone. ± gives the standard deviation of the averaged measurements. Over roughly 2,600 compounds, “total cell number (DAPI+ nuclei) relative to DMSO vehicle control” has its median near -1.4; the lowest 2% begin near -23. For the sample, the lowest values were picked, then their nearest neighbours and some compounds at random.
Test system: jimpy (Plp1 jimpy) mouse iPSC-derived oligodendrocyte progenitor cells
Experiment: total cell number (DAPI+ nuclei) relative to DMSO vehicle control (SDs above negative control mean); higher = more surviving cells
Conditions: 10 µM; 3 days
Experimental: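 Primary phenotypic screen of >3,000 bioactive compounds (Selleck L1700 and Sigma LO1280 libraries) at a single dose of 10 µM. Compounds were added to jimpy (Plp1 mutant) mouse iPSC-derived OPCs at the start of thyroid hormone-induced oligodendrocyte differentiation, one well per compound in 384-well plates. After 3 days cells were stained for MBP, Sox10 and DAPI and imaged with an Operetta system. MBP+ oligodendrocyte number and total cell number were expressed as the number of SDs above the mean of the DMSO negative control on the same plate (n=16 control wells per plate). Hits were defined as >=4 SD for oligodendrocytes and >=2 SD for total cells.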

SMILES | total cell number
CC(C)(C)C(=O)Oc1ccc(S(=O)(=O)Nc2ccccc2C(=O)NCC(=O)O)cc1 [Sivelestat sodium salt hydrate] | 0.0346
OCCN1CCN(CC/C=C2/c3ccccc3Sc3ccc(C(F)(F)F)cc32)CC1 [cis-(Z)-Flupenthixol dihydrochloride] | -7.96
CN(C)CCN1C(=O)c2cccc3cc(N)cc(c23)C1=O [Amonafide] | -24
O=C(CCCCCN1C(=O)c2cccc3cccc(c23)C1=O)NO [Scriptaid] | -6.21
CC(NC(=O)c1ccccc1/N=C/c1c(O)ccc2ccccc12)c1ccccc1 (centres undefined) [Sirtinol] | -0.73
CCC(=O)O[C@]1(C(=O)CCl)[C@@H](C)C[C@H]2[C@@H]3C[C@H](F)C4=CC(=O)C=C[C@]4(C)[C@@]3(F)[C@@H](O)C[C@@]21C [Halobetasol Propionate] | 10.4
O=C(O)CC[C@H]1CC[C@@](c2cc(F)ccc2F)(S(=O)(=O)c2ccc(Cl)cc2)CC1 | 0.0291
CC(C)(C)c1cnc(CSc2cnc(NC(=O)C3CCNCC3)s2)o1 | -22.9
Nc1ncnc2c1nc(Br)n2C1OC2COP(=O)(O)O[C@@H]2C1O (some centres undefined) [8-Bromo-cAMP sodium] | -0.722
CC(C)[C@H]1C(=O)N[C@@H](CCCNC(=N)N)C(=O)NCC(=O)N[C@@H](CC(=O)O)C(=O)N[C@H](Cc2ccccc2)C(=O)N1C [Cilengitide] | 1.19
COc1cc(C(=O)OCCCN2CCCN(CCCOC(=O)c3cc(OC)c(OC)c(OC)c3)CC2)cc(OC)c1OC [Dilazep hydrochloride] | -5.8
COc1cc(Nc2c(C#N)cnc3cc(OCCCN4CCN(C)CC4)c(OC)cc23)c(Cl)cc1Cl [Bosutinib] | -10.5
COc1cc(Nc2c(C#N)cnc3cc(OCCCN4CCN(C)CC4)c(OC)cc23)c(Cl)cc1Cl [Bosutinib (SKI-606)] | -26.4
COc1cc2/c(=N/c3ccc(Br)cc3F)nc[nH]c2cc1OCC1CCN(C)CC1 [Vandetanib (ZD6474)] | -26.7
COc1cc2nc(N3CCCN(C)CC3)nc(NC3CCN(Cc4ccccc4)CC3)c2cc1OC | -10.1 and -15.2
COc1ccc(C[C@H](NC(=O)[C@H](C)NC(=O)CN2CCOCC2)C(=O)N[C@@H](Cc2ccccc2)C(=O)[C@@]2(C)CO2)cc1 | -12.1
CC(C)(N)c1ncc(-c2ccc(OC(F)(F)F)cc2)[nH]1 | -3.28
Oc1cccc(-c2nc(N3CCOCC3)c3oc4ncccc4c3n2)c1 | -21
N#CC(C#N)=C(N)/C(C#N)=C/c1cc(O)c(O)c(O)c1 [Tyrphostin 51] | -1.44
Fc1cc(-c2cccc3ncc(-c4cnn(C5CCNCC5)c4)nc23)cc(F)c1CN1CCOCC1 | -12.4
C[C@@H](Oc1cc(-c2cnn(C3CCNCC3)c2)cnc1N)c1c(Cl)ccc(F)c1Cl | -27.1
C[C@H](Oc1cc(-c2cnn(C3CCNCC3)c2)cnc1N)c1c(Cl)ccc(F)c1Cl [(S)-crizotinib] | -15.7
C=CCc1cccc(/C=N/NC(=O)CN2CCN(Cc3ccccc3)CC2)c1O | -9.01 ± 1.4
O=C(Nc1ccc(S(=O)(=O)Nc2ccccc2Cl)c(Cl)c1)c1ccccn1 | 0.173
O=c1cc2c(=O)oc3cc(O)c(O)oc3c2c(O)c1O [Galloflavin potassium] | -1.51

SMILES | total cell number
Cc1[nH]c(/C=C2\C(=O)Nc3ccc(S(=O)(=O)Cc4c(Cl)cccc4Cl)cc32)c(C)c1C(=O)N1CCC[C@@H]1CN1CCCC1 | -27.2
CN1CCN(C(=O)c2cc3cc(Cl)ccc3[nH]2)CC1 | -2.98
Cc1[nH]c(/C=C2\C(=O)Nc3ccc(S(=O)(=O)N(C)c4cccc(Cl)c4)cc32)c(C)c1C(=O)N1CCN(C)CC1 | -26.7
CC(C)C[C@H](NC(=O)[C@H]1O[C@@H]1C(=O)O)C(=O)NCCCCN=C(N)N | -3.4 ± 0.35
CN1[C@@H]2CC[C@H]1C[C@@H](OC(=O)C(O)c1ccccc1)C2 (mixture of isomers) [DL-Homatropine hydrobromide] | 0.0407
Cc1nc(NC(=O)N2CCC[C@H]2C(N)=O)sc1-c1ccnc(C(C)(C)C(F)(F)F)c1 | -10.3
COc1cc(C(O)C(=O)O)ccc1O (racemic) [(±)-Vanillylmandelic acid] | -0.443
CC(=O)Nc1nc(C)c(-c2ccc(Cl)c(S(=O)(=O)NCCO)c2)s1 | -15.8
C[C@H](c1ccc(F)cc1CCCC(=O)O)N(c1cc(F)ccc1F)S(=O)(=O)c1ccc(Cl)cc1 | -4.06
COc1cc(OC)cc(-c2cc3cnc(N)nc3nc2NC(=O)NC(C)(C)C)c1 | -5.24
CCN(CC)CCCCNc1ncc2cc(-c3cc(OC)cc(OC)c3)c(NC(=O)NC(C)(C)C)nc2n1 | -24.8
CCN(CC)CCCCCCCCOC(=O)c1cc(OC)c(OC)c(OC)c1 [TMB-8 hydrochloride] | 2.1
C=C1CC[C@@H]2[C@](C)(CO)[C@H](O)CC[C@@]2(C)[C@@H]1C/C=C1/C(=O)OC[C@H]1O [Andrographolide] | -9.57
C=CC(=O)Nc1ccc2ncnc(Nc3cccc(Br)c3)c2c1 | -13.1
N[C@@H](Cc1ccc(F)cc1)C(=O)O [p-Fluoro-L-phenylalanine] | -1.39
Cc1ccc([N+](=O)[O-])cc1S(=O)(=O)N(C)/N=C/c1cnc2ccc(Br)cn12 | -25.8
O=C(O)C1=CO[C@@H](O[C@@H]2O[C@H](CO)[C@@H](O)[C@H](O)[C@H]2O)[C@@H]2C(CO)=CC[C@H]12 [Geniposidic acid] | -0.368
COc1ccc(S(=O)(=O)Nc2nc(-c3cccc([N+](=O)[O-])c3)cs2)cc1OC | -0.431
O=C(c1cc(O)c(O)c([N+](=O)[O-])c1)c1ccccc1F | 0.768
CC1(C)CCC(CN2CCN(c3ccc(C(=O)NS(=O)(=O)c4ccc(NCC5CCOCC5)c([N+](=O)[O-])c4)c(Oc4cnc5[nH]ccc5c4)c3)CC2)=C(c2ccc(Cl)cc2)C1 | -3.38
CN(C)CC[C@H](CSc1ccccc1)Nc1ccc(S(=O)(=O)NC(=O)c2ccc(N3CCN(Cc4ccccc4-c4ccc(Cl)cc4)CC3)cc2)cc1[N+](=O)[O-] | -23.1
CC1(C)CCC(c2ccc(Cl)cc2)=C(CN2CCN(c3ccc(C(=O)NS(=O)(=O)c4ccc(N[C@H](CCN5CCOCC5)CSc5ccccc5)c(S(=O)(=O)C(F)(F)F)c4)cc3)CC2)C1 [ABT-263 (Navitoclax)] | -16.7
CCOC(=O)c1c(CSc2ccccc2)n(C)c2cc(Br)c(O)c(CN(C)C)c12 [Arbidol HCl] | -4.97
COC(=O)C1=C(C)NC(C)=C(C(=O)OCCN2CCN(C(c3ccccc3)c3ccccc3)CC2)C1c1cccc([N+](=O)[O-])c1 (centres undefined) [Manidipine 2HCl] | -11.4
COC(=O)C1=C(C)NC(C)=C(C(=O)OCCN2CCN(C(c3ccccc3)c3ccccc3)CC2)C1c1cccc([N+](=O)[O-])c1 (centres undefined) [Manidipine] | -13

SMILES | total cell number
C=CCN1CCc2cc(O)c(O)cc2C(c2ccccc2)C1 (racemic) | -1.7
C[C@@]1(C(=O)Nc2ccc(F)nc2)CCCN1c1nc(Nc2cc(C3CC3)n[nH]2)c2cccn2n1 | -24.7
O=C(COc1cccc2c(=O)[nH]ccc12)c1ccccc1 | -0.123
CCc1ccc2c(-c3cccc(Cl)c3)nc(=O)n(CC)c2n1 | 0.722
CC(C)NC[C@@H](C(=O)N1CCN(c2ncnc3c2[C@H](C)C[C@H]3O)CC1)c1ccc(Cl)cc1 | -8.76
COc1ccc(C2=N[C@@H](c3ccc(Cl)cc3)[C@@H](c3ccc(Cl)cc3)N2C(=O)N2CCNC(=O)C2)c(OC(C)C)c1 [Nutlin-3] | -23.5
C=C1C(=O)O[C@@H]2/C=C(\C)CC/C=C(\C)CC[C@@H]12 [Costunolide] | -21
CN1CCN(c2ccc3nc(-c4c(N)c5c(F)cccc5[nH]c4=O)[nH]c3c2)CC1 [Dovitinib (TKI-258) Dilactic Acid] | -12.1
CN1CCN(c2ccc3nc(-c4c(N)c5c(F)cccc5[nH]c4=O)[nH]c3c2)CC1 [Dovitinib (TKI-258, CHIR-258)] | -25.7
COc1cc(CCc2cc(NC(=O)c3ccc(N4CC(C)NC(C)C4)cc3)n[nH]2)cc(OC)c1 (centres undefined) | -10.9
NC/C=C/C(=O)O [(E)-4-amino-2-butenoic acid] | -1.89
CC(C)NCC(O)COc1cccc2ccccc12 (racemic) [(±)-Propranolol hydrochloride] | -1.57
c1ccc(-c2[nH]ncc2-c2ccnc3ccccc23)nc1 | -2.66
OC[C@H]1O[C@H]([S-])[C@H](O)[C@@H](O)[C@@H]1O.[Au+] [Aurothioglucose] | -2.94
O=C(c1ccc(/C=C/c2n[nH]c3ccccc23)cc1)N1CCNCC1 | -13.2
COCC[n+]1c2c(n(Cc3cnccn3)c1C)C(=O)c1ccccc1C2=O [YM155 (Sepantronium Bromide)] | -27.7
Cc1ccc2c(c1)C(=O)C1(O)CCN(c3ccccc3)C1=N2 (single isomer, unassigned; (-)) [(-)-Blebbistatin] | -14.8
CNC(=O)CN1CCC(Oc2cc3c(Nc4cccc(Cl)c4F)ncnc3cc2OC)CC1 [AZD8931 (Sapitinib)] | -10.1
CN1CCN(CCOc2cc(OC3CCOCC3)c3c(Nc4c(Cl)ccc5c4OCO5)ncnc3c2)CC1 [Saracatinib (AZD0530)] | -22.8
Cc1ccc(Sc2cncc3sc(C(N)=O)cc23)cc1 | 0.0291
O=C(Nc1ccccc1)N1CCN(c2nc(-c3ccccc3)ns2)CC1 | 0.543
CC(C)C[C@H](C(=O)O)c1cc(-c2ccc(C(F)(F)F)cc2)cc(-c2ccc(C(F)(F)F)cc2)c1 | 10.7
COc1ccccc1CN[C@H]1CCCN[C@H]1c1ccccc1 | -1.93
CCCCCCCCCCCCCCCCn1cc[n+](Cc2ccccc2)c1C | -16.7
